Compound activity: PubChem BioAssay, National Center for Advancing Translational Sciences (NCATS)
MCF10A rerep = A quantitative high throughput screen for small molecules that induce DNA re-replication in MCF 10a normal breast cells; MCF 10A DNA re-replication, Hoechst nuclear intensity, 48 h; Potency, µM (titrated, usually from 46.1 µM), for the others: top-dose activity, positive = re-replication, hits mostly activators; 350,000 tested, 2.9% active; note: potency is the fitted concentration of half-maximal effect; % of control where 0% means no effect; nearly all actives have a fitted effect of over 50% in size
IL-1B inflam inh = qHTS for Inhibitors of Inflammasome Signaling: IL-1-beta AlphaLISA Primary Screen | THP-1 LPS/ATP IL-1B secretion, AlphaLISA, 16 h; active compounds read low | activity change, % at 57.5 µM | 360,000 tested, 4.7% active | AID 743279, 2014; in the data active = activity change below about -50%; inconclusive = mostly about -30% to -49%; note: % is set by controls: 0 for no effect and ±100 for the full control effect
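Secreted IL-1B measured by AlphaLISA bead assay after 16 h compound exposure of THP-1 cells; compounds (final up to 57.5 uM) added 1 h before LPS (250 ng/mL) and ATP (1.25 mM) stimulation; lower signal means less secretion.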
KB-V1 cytotox = qHTS assay for MDR1-selective chemotherapeutics: Primary screen using the drug-selected MDR subline cells KB-V1; KB-V1 MDR cells viability, CellTiter-Glo, 72 h; 400,000 tested, 3.4% active; Potency, µM (highest dose often 46.1 µM), most hits filed as cytotoxic; note: potency is the fitted concentration of half-maximal effect; % is set by controls: 0 for no effect and ±100 for the full control effect; nearly all actives have a fitted effect of over 60% in size
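Following 72 h at 37 degrees C with compound, KB-V1 cell viability was read by CellTiter-Glo luminescence, medium being phenol-red-free DMEM plus 10% FBS; concentration-response parameters came from normalized, curve-fitted qHTS data.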
KB-3-1 cytotox = qHTS assay for MDR1-selective chemotherapeutics: Primary screen using the parental adenocarcinoma cell KB-3-1; KB-3-1 viability, CellTiter-Glo ATP luminescence, 72 h; Potency, µM (top dose mostly 46.1 µM), most hits filed as cytotoxic; 400,000 tested, 1.4% active; AID 1347075, 2019; note: potency is the fitted concentration of half-maximal effect; % is set by controls: 0 for no effect and ±100 for the full control effect; nearly all actives have a fitted effect of over 60% in size
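Parental KB-3-1 adenocarcinoma cells in phenol-red-free DMEM with 10% FBS were pin-treated with compounds at several concentrations, incubated 72 h at 37 °C, and viability read by CellTiter-Glo luminescence; concentration-effect curves were fitted after normalization.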
SW480 rereplic = A quantitative high throughput screen for small molecules that induce DNA re-replication in SW480 colon adenocarcinoma cells; 340,000 tested, 1.8% active; SW480 DNA re-replication, Hoechst DNA content imaging, 48 h; Potency, µM (titrated, usually from 46.1 µM), inactives show at the highest dose re-replication activation, most hits filed as activators; note: potency is the fitted concentration of half-maximal effect; % of control where 0% means no effect; nearly all actives have a fitted effect of over 55% in size
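Compounds, transferred as 23 nL by pin tool, were incubated with cells for 48 hr; DNA content per nucleus was then quantified by Hoechst staining and fluorescence plate imaging.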
Active calls of the source: *; i = inactive; ? = inconclusive; . = not tested or not shown; ! = a repeat was not active. The list is not random: actives were taken first. Their share in the collection is about 9.9%. Unless noted, calls come from the whole dose curve; as a rule, active = well fitted curve in the direction sought with a large enough effect; inconclusive = small, poorly fitted or top-dose-only effect, or another doubt; inactive = no such curve, though single readings can be large; an effect the other way counts as inactive or inconclusive.

SMILES	MCF10A rerep	IL-1B inflam inh	KB-V1 cytotox	KB-3-1 cytotox	SW480 rereplic
Cc1ccccc1Nc1cc(C(=O)NC2CCC(C)CC2)c2ccccc2n1 (stereo unspecified)	.	.	?	i	.
Cc1csc(=O)n1CC(=O)OCC(=O)c1ccc(Br)cc1	0.0%	13.6	i	i	-0.7%
Cc1cc(N)n2nc(-c3ccccc3)cc2n1	?	-71.8*	?	?	0.2%
C/C=C/c1cnc2c(c1)C(=O)N([C@H](C)CO)C[C@H](C)[C@@H](CN(C)C(=O)CN1CCOCC1)O2	.	24.0	i	i	.
CCOc1ccccc1N1CCN(CC(=O)NC(C)c2ccccc2)CC1 (stereo unspecified)	-2.0%	14.8	i	i	-6.5%
Cc1cc(/C=C2/SC(=S)N(c3cccc(Cl)c3)C2=O)c(C)n1-c1cccnc1	?	-64.4*	i	i	-0.4%
COc1ccc(C(=O)Cn2c(NCCO)nc3ccccc32)cc1	-2.7%	-22.2	i	i	5.4%
C1=Cc2ccccc2/C1=C/c1ccc2c(c1)OCO2	.	.	i	i	.
c1cncc(-c2csc(-c3cccnc3)n2)c1	3.0%	-25.4	i	i	0.6%
Cc1cc(NC(=S)N(CCCN2CCN(C)CC2)Cc2ccco2)ccc1Cl	4.3%	-23.0	?	i	-1.2%
O=C(C[n+]1cc(-c2ccc(Cl)cc2)n2c1CCC2)N1c2ccccc2Sc2ccccc21	-5.1%	-57.1*	i	i	-4.5%
C(=C\c1nc2ccccc2o1)/c1ccc2c(c1)OCO2	.	.	i	i	.
O=C(CSCn1nnc2c(=O)[nH]c(Cc3ccc(F)cc3)nc21)Nc1cccc(C(F)(F)F)c1	.	.	i	i	.
O=C(NCCCCCCNC(=O)c1ccc(Br)s1)c1ccc(Br)s1	18.7%	57.2	3.26µM*	?	-2.9%
Cc1ccc(C(=O)Nc2nc(C)c(C(=O)Nc3ccc4c(c3)CCC4)s2)cc1	1.03µM*	79.0	2.91µM*	20.6µM*	5.8µM*
Cn1cnnc1SCCOc1ccc(Cl)cc1	0.2%	-80.0*	i	i	-1.2%
N#Cc1c(NCCN)nc(-c2ccccc2)c2c1CCCC2	?	-55.1*	?	?	?
CCCCC(CC)C(=O)O (stereo unspecified)	-4.2%	-18.8	i	i	-6.5%
Cn1c(CN2CCCCC2)nc2cc(NC(=O)c3ccccc3Cl)ccc21	-3.2%	14.4	14.6µM*!	?	0.0%
CCN(CC(=O)NC(C)(C)C)Cc1nc2c(Br)cc(Br)cc2c(=O)[nH]1	?	-100.5*	?	i	?
COc1cc(C(=O)c2cocc2C(=O)c2ccc3c(c2)OCO3)cc(OC)c1OC	?	49.5	1.16µM*	?	1.84µM*
CCOc1ccc(NC2=CC(=O)C(=O)c3ccccc32)cc1	?	-54.7*	4.11µM*	6.51µM*	13µM*
C/C(=N\NC(=O)c1cc(-c2cccs2)nc2ccccc12)c1ccccn1	?	189.7	i	?	1.64µM*
CCC(=NCc1ccco1)c1c(C(F)(F)F)[nH]n(-c2nc3ccccc3s2)c1=O	4.7%	-11.3	20.6µM*	i	-1.5%
Cc1c(N2C(=O)CSC2c2ccco2)c(=O)n(-c2ccccc2)n1C (stereo unspecified)	0.2%	13.0	i	i	-4.1%
SMILES	MCF10A rerep	IL-1B inflam inh	KB-V1 cytotox	KB-3-1 cytotox	SW480 rereplic
CCCn1c(O)c(/C=C2\C=NN=C2c2ccccc2)sc1=S	9.2µM*	?	?	i	8.9%
CCOc1cc(C#N)c(NC(=O)c2ccco2)cc1OCC	?	20.7	?	6.51µM*	9.2µM*
CCOc1ccc(CNC(=O)c2ccc(-c3nc(CS(=O)(=O)c4ccccc4)c(C)o3)cc2)cc1	.	.	?	i	.
Nc1nc(Nc2ccccc2)nc(NC2CCCCC2)c1[N+](=O)[O-]	?	-87.6*	?	?	9.2µM*
COc1ccc(-c2c[n+](CC(=O)N3c4ccccc4Sc4ccccc43)c3n2CCC3)cc1	?	-61.5*	i	?	-3.4%
COc1ccccc1C(C(=O)c1ccccc1)c1ccc2ccccc2c1 (stereo unspecified)	.	-71.3*	i	?	.
Cc1nc(SCC(=O)N2CCCc3ccccc32)c2oc3ccccc3c2n1	?	-8.2	20.6µM*	i	16.4µM*
Cc1cc(NC(=O)c2ccc(OCC3CCCO3)cc2)ccc1Br (stereo unspecified)	.	19.7	?	i	.
O=c1c2ccccc2oc2c1ccc1ccccc12	-19.0%	18.7	i	i	10.9%
CCCCNc1c(-c2ccc(SC3CCCCC3)c(OC)c2)nc2ccc(C)cn12	10.3µM*	-68.5*!	?	?	?
Cc1cccc(COc2ccc(/C=N/NC(=O)c3nnn(-c4nonc4N)c3COc3ccc(F)cc3)cc2)c1	14.6µM*	-12.6	i	?	?
CCC(C(=O)NCC1CCCO1)N(C(=O)c1snc(C(N)=O)c1N)c1ccc(Cl)cc1 (stereo unspecified)	?	-13.5	i	i	?
COc1ccccc1/C=N/NC(=O)c1ccc(-c2ccccc2)cc1	18.4µM*	26.6	i	i	6.3%
S=C(Nc1ccc2nsnc2c1)N1CCCCC1	10.7%	-64.3*	?	i	-11.6%
CCc1ccc(CN(C)C(=O)c2cc(=O)c3ccccc3o2)cc1	0.9%	2.0	i	i	-10.9%
CCN(CC)CCn1c(NC(=O)c2ccc(C(F)(F)F)cc2)nc2ccccc21	20.6µM*	48.0	i	i	0.5%
CCCOc1ccc(C(=O)Nc2ccc(NC(=O)c3cccs3)cc2)cc1	-18.6%	-15.0	i	i	-18.8%
O=C(O)c1ccccc1NC(=O)C1CCN(S(=O)(=O)c2cccc3nsnc23)CC1	-1.3%	9.7	i	i	?
CCOC(=O)c1c(-c2ccc(OC)cc2)csc1NC(=O)CSc1ncnc2sccc12	16.4µM*	4.0	i	i	-112.7%
Cc1ccc(C(=O)NCC(=O)NCC(c2ccco2)N2CCCCC2)cc1C (stereo unspecified)	4.7%	-6.7	?	i	1.8%
